Assay results: the supplement of paper PMC10503962

What follows are molecules tested on Trichuris muris adult worms (assay: mean motility score (Paragon pixel variance) of adult worms (arbitrary units); higher = more motile worms, i.e. less anthelmintic effect; extreme values may be limits of the assay). Conditions: 100 µM; 24 h.
How it was run: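 Adult Trichuris muris worms were collected from infected NOD SCID mice and placed one per well in 96-well plates containing 100 μL RPMI-1640 with antibiotics and drug at 100 μM (1% v/v DMSO), then incubated for 24 h at 37°C and 5% CO2. Each plate was filmed on an automated phenotyping platform, capturing 200 frames 100 ms apart. The motility score came from Paragon pixel-variance analysis and was averaged over replicate wells. Every drug was tested with three worms in three wells on three separate occasions, alongside vehicle and positive controls.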
Molecule CCCc1cc(O)nc(S)n1 [propylthiouracil] has a mean motility score of 3720.
COc1ccccc1N1CCN(CCCNc2cc(=O)n(C)c(=O)n2C)CC1 [urapidil] was tested, and the mean motility score was 2810.
For CCCCCCCCCCC[C@@H](C[C@@H]1OC(=O)[C@H]1CCCCCC)OC(=O)[C@H](CC(C)C)NC=O [orlistat], the mean motility score was 3180.
For N#Cc1ccc(C(c2ccc(C#N)cc2)n2cncn2)cc1 [letrozole], the mean motility score was 4830.
With OCc1ccccc1 [benzyl alcohol] the mean motility score was 2390.
In the case of CCOc1cc(N)c(Cl)cc1C(=O)NCC1CN(Cc2ccc(F)cc2)CCO1 (configuration not stated) [mosapride], the mean motility score is reported as 2610.
In the case of Cc1cc(Nc2ncc(Cl)c(Nc3ccccc3S(=O)(=O)C(C)C)n2)c(OC(C)C)cc1C1CCNCC1 [ceritinib], the mean motility score is reported as 1.33.
Work on Nc1ncn([C@@H]2O[C@H](CO)[C@@H](O)[C@H]2O)c(=O)n1 [azacitidine] yielded a mean motility score of 4300.
Work on Cc1cc2cc3c(C)cc(=O)oc3c(C)c2o1 [trioxsalen] yielded a mean motility score of 2070.
For CCc1ccc(CCOc2ccc(CC3SC(=O)NC3=O)cc2)nc1 (configuration not stated) [pioglitazone], the mean motility score was 0.
O=C1NC(=O)C(c2ccccc2)(c2ccccc2)N1 [phenytoin] gave a mean motility score of 2510.
Molecule NS(=O)(=O)c1cc(Cl)c(Cl)c(S(N)(=O)=O)c1 [dichlorphenamide] has a mean motility score of 752.
For OCCN(CCO)c1nc(N2CCCCC2)c2nc(N(CCO)CCO)nc(N3CCCCC3)c2n1 [dipyridamole], the mean motility score was 2870.
In the case of Cc1cc2c(s1)Nc1ccccc1N=C2N1CCN(C)CC1 [olanzapine], the mean motility score is reported as 454.
Cc1nc(O)c(C#N)cc1-c1ccncc1 [milrinone] gave a mean motility score of 4250.
CCN1CCCC1CNC(=O)c1cc(S(N)(=O)=O)ccc1OC (configuration not stated) [sulpiride] showed a mean motility score of 2290.
For Oc1ccc(O)cc1 [hydroquinone], the mean motility score was 4230.
CC(C)C(=O)Nc1ccc([N+](=O)[O-])c(C(F)(F)F)c1 [flutamide] gave a mean motility score of 113.
NC(CO)(CO)CO [tromethamine] was tested, and the mean motility score was 2770.
Work on c1ccc(-c2ccc(C(c3ccccc3)n3ccnc3)cc2)cc1 (configuration not stated) [bifonazole] yielded a mean motility score of 20.
CC(=O)Nc1ccc(O)cc1 [acetaminophen] was tested, and the mean motility score was 2180.
Work on CN(C)CCc1c[nH]c2ccc(C[C@H]3COC(=O)N3)cc12 [zolmitriptan] yielded a mean motility score of 3180.
Molecule N[C@@H](CO)C(=O)O [serine] has a mean motility score of 2250.
CS(=O)(=O)Nc1ccc([N+](=O)[O-])cc1Oc1ccccc1 [nimesulide] showed a mean motility score of 1.33.
For CCCN[C@H]1CCc2nc(N)sc2C1.Cl.Cl [pramipexole dihydrochloride], the mean motility score was 3620.
For CN(C)CCCN1c2ccccc2Sc2ccc(Cl)cc21 [chlorpromazine], the mean motility score was 0.
With C[C@@H]1C[C@H]2[C@@H]3CCC4=CC(=O)C=C[C@]4(C)[C@@]3(F)[C@@H](O)C[C@]2(C)[C@H]1C(=O)CO [desoximetasone] the mean motility score was 772.
In the case of O=C(CCCN1CC=C(n2c(O)nc3ccccc32)CC1)c1ccc(F)cc1 [droperidol], the mean motility score is reported as 2120.
CCCc1nc(C(C)(C)O)c(C(=O)OCc2oc(=O)oc2C)n1Cc1ccc(-c2ccccc2-c2nnn[nH]2)cc1 [olmesartan medoxomil] was tested, and the mean motility score was 3650.
COc1c2ccoc2cc2oc(=O)ccc12 [bergapten] showed a mean motility score of 3090.
For COc1c(C)c2c(c(O)c1C/C=C(\C)CCC(=O)O)C(=O)OC2 [mycophenolic acid], the mean motility score was 2100.
Cl.Fc1ccc([C@@H]2CCNC[C@H]2COc2ccc3c(c2)OCO3)cc1 [paroxetine hydrochloride] gave a mean motility score of 1300.
CS(=O)(=O)OCCCCOS(C)(=O)=O [busulfan] was tested, and the mean motility score was 3180.
In the case of O=C(O)/C=C/C(=O)O.OCCOCCN1CCN(C2=Nc3ccccc3Sc3ccccc32)CC1.OCCOCCN1CCN(C2=Nc3ccccc3Sc3ccccc32)CC1 [quetiapine fumarate], the mean motility score is reported as 3120.
Molecule COc1ccc(/C=C/C(=O)Nc2ccccc2C(=O)O)cc1OC [tranilast] has a mean motility score of 1720.
For COC1=C(OC)C(=O)C(CCCCCCCCCCO)=C(C)C1=O [idebenone], the mean motility score was 1370.
With CC(=O)N1CCN(c2ccc(OC[C@@H]3CO[C@@](Cn4ccnc4)(c4ccc(Cl)cc4Cl)O3)cc2)CC1 [ketoconazole] the mean motility score was 1360.
